Data on 8 molecules can be found in PubChem BioAssay (NCI).

Holding throughout (experiment): NCI-60 one-dose screen, 48 h (100 = growth as untreated, 0 = no growth, -100 = all killed)
The subject of one assay is SN12C renal. Conditions: 10 µM unless noted.
For a further assay, the system named is UO-31 renal. Conditions: 10 µM unless noted.
A further assay relates to TK-10 renal. As to conditions: 10 µM unless noted.
Another assay has as its system ACHN renal. Conditions: 10 µM unless noted.
Another assay deals with CAKI-1 renal. Conditions: 10 µM unless noted.
Another assay has as its system A498 renal. Conditions: 10 µM unless noted.
The test system of the next assay is CCRF-CEM leukemia. As to conditions: 10 µM unless noted.
In the next assay the test system is MOLT-4 leukemia. Conditions: 10 µM unless noted.
The subject of another assay is SR leukemia. As to conditions: 10 µM unless noted.
The next assay concerns OVCAR-8 ovarian. Conditions: 10 µM unless noted.
For a further assay, the system named is OVCAR-5 ovarian. Conditions: 10 µM unless noted.
The subject of another assay is OVCAR-4 ovarian. As to conditions: 10 µM unless noted.
Another assay deals with SK-OV-3 ovarian. As to conditions: 10 µM.
Another assay concerns IGROV1 ovarian. As to conditions: 10 µM unless noted.
In a further assay the test system is OVCAR-3 ovarian. Conditions: 10 µM unless noted.
Another assay has as its system HS 578T breast. As to conditions: 10 µM unless noted.
The subject of the next assay is NCI/ADR-RES ovarian. Conditions: 10 µM unless noted.
Another assay relates to RPMI-8226 leukemia. Conditions: 10 µM.

This is part of a sample that, as a whole, favours compounds with a hit. Of some 83,000 tested, about 20% had one in any assay.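 Growth was measured after 48 h exposure to one concentration of compound in 96-well plates. Values under 10 count as active.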 Values without a mark were called inactive. Activity calls are given as the source filed them.

Regarding `COC(=O)[C@H]1CCCN1C(=O)[C@H]1CCCN1C(=O)[C@@H](Cc1c[nH]c2ccccc12)NC(=S)Nc1cc(C(F)(F)F)cc(C(F)(F)F)c1`, the growth in the assay on SN12C renal is 43.2%; with UO-31 renal, 41.1%; with TK-10 renal it was 78.4%; in the assay on ACHN renal, 44.3%; in the assay with CAKI-1 renal, 28.5%; in the assay with A498 renal, 56%. Moreover, the growth in the assay on CCRF-CEM leukemia was 36%; with MOLT-4 leukemia it was 21.2%; in the assay with SR leukemia it was 14.4%; in the assay on OVCAR-8 ovarian, 66.8%; in the assay with OVCAR-5 ovarian it was 76.4%; in the assay with OVCAR-4 ovarian, 44.6%. For the same molecule, the growth in the assay with SK-OV-3 ovarian is 77.2%; in the assay with IGROV1 ovarian, 22.7%; in the assay with OVCAR-3 ovarian, 48.3%; in the assay with HS 578T breast it was 12.3%; with NCI/ADR-RES ovarian it was 89.9%.
Take `Cc1ccc(N(CSc2ccc(Cl)cc2)CSc2ccc(Cl)cc2)cc1`: the growth with SN12C renal was 30.3%; in the assay on UO-31 renal it was 22.1%; in the assay on TK-10 renal, 92.2%; with ACHN renal it was 66.6%; in the assay on CAKI-1 renal, 28.8%; in the assay with A498 renal, -22.4% (active). Also, the growth is -7.51% (active) in the assay on CCRF-CEM leukemia; -16.3% (active) in the assay with MOLT-4 leukemia; 11.2% with SR leukemia; 6.09% (active) in the assay on RPMI-8226 leukemia; 66.9% in the assay on OVCAR-8 ovarian; 79.1% in the assay on OVCAR-5 ovarian. Besides, the growth with OVCAR-4 ovarian was 85.2%; with IGROV1 ovarian, -10.3% (active); with OVCAR-3 ovarian, 48.3%; in the assay on HS 578T breast it was 45%; in the assay on NCI/ADR-RES ovarian it was 31.5%.
As for `O=c1[nH]c(-c2ccncc2)nc2sc3c(c12)CCCCCC3`, the growth with SN12C renal was 77.9%; in the assay with UO-31 renal, 70.5%; in the assay on ACHN renal, 49.9%; with CAKI-1 renal, 67.8%; in the assay on A498 renal, 70.1%; in the assay with CCRF-CEM leukemia it was 98.1%. Besides, the growth in the assay on MOLT-4 leukemia is 92.1%; in the assay with RPMI-8226 leukemia, 91%; in the assay with OVCAR-8 ovarian, 69.2%; in the assay with OVCAR-4 ovarian, 1.18% (active); with SK-OV-3 ovarian it was 31.5%; in the assay on IGROV1 ovarian it was 69.5%. For the same molecule, the growth in the assay with OVCAR-3 ovarian was 74.1%; in the assay with HS 578T breast it was 85.9%; with NCI/ADR-RES ovarian, 55%.
Turning to `COc1cc(NC(=O)COc2ccccc2)c(C(N)=O)cc1OC`, the growth with SN12C renal was 44.7%; in the assay with UO-31 renal, 51.3%; in the assay with ACHN renal, 54.9%; in the assay with CAKI-1 renal it was 37.1%; with A498 renal it was 4.84% (active); in the assay with CCRF-CEM leukemia it was 6.33% (active). The growth was 23.3% with SR leukemia; 9.18% (active) with RPMI-8226 leukemia; 34.2% with OVCAR-8 ovarian; 48.8% with OVCAR-5 ovarian; 93.9% with OVCAR-4 ovarian; 30.4% with SK-OV-3 ovarian. The growth in the assay with IGROV1 ovarian was 43.9%; with OVCAR-3 ovarian, 6.16% (active); in the assay on HS 578T breast it was 29.6%; in the assay with NCI/ADR-RES ovarian, 10.2%.
Regarding `O=C1CC2c3cc(-c4cc5ccccc5o4)ccc3CCN2C(=O)N1c1ccccc1` (configuration not stated), the growth with SN12C renal is 89.3%; with UO-31 renal it was 58.8%; in the assay with TK-10 renal, 78.5%; with ACHN renal it was 99.6%; with CAKI-1 renal it was 80.8%; with A498 renal, 82%. Also, the growth was 68.2% with CCRF-CEM leukemia; 57.6% in the assay with SR leukemia; 68.1% in the assay with RPMI-8226 leukemia; 88.4% in the assay with OVCAR-8 ovarian; 97.9% with OVCAR-5 ovarian; 84.7% in the assay with OVCAR-4 ovarian. Moreover, the growth is 80% with SK-OV-3 ovarian, 84.6% in the assay with IGROV1 ovarian, 99.3% with OVCAR-3 ovarian and 107% with HS 578T breast.
On to `O=c1[nH]c(-c2ccccn2)nc2sc3c(c12)CCCCCC3`, for which the growth in the assay on SN12C renal was 50.5%; in the assay on UO-31 renal it was 31.8%; with ACHN renal it was 37.5%; with CAKI-1 renal, 28.1%; in the assay on A498 renal, 36.7%; with CCRF-CEM leukemia, 32.6%. The growth in the assay on MOLT-4 leukemia is 18.8%; in the assay on SR leukemia, 22.1%; with RPMI-8226 leukemia it was 39.4%; with OVCAR-8 ovarian, 29.9%; in the assay with OVCAR-5 ovarian it was 58.6%; with OVCAR-4 ovarian it was 28%. Further, the growth is 45.2% in the assay on SK-OV-3 ovarian; 42.4% in the assay on IGROV1 ovarian; 54.7% in the assay with OVCAR-3 ovarian; 69.9% in the assay on HS 578T breast; 24.6% in the assay on NCI/ADR-RES ovarian.
Regarding `Oc1ccc2ccccc2c1C1NN=C(c2ccccc2)S1` (configuration not stated), the growth with SN12C renal was 17.2%; in the assay with UO-31 renal, -11.5% (active); in the assay with TK-10 renal, 49%; in the assay with ACHN renal, 10.9%; in the assay with CAKI-1 renal, -1.25% (active); in the assay on A498 renal, 31.3%. Moreover, the growth is 13% with MOLT-4 leukemia; 19.6% in the assay on RPMI-8226 leukemia; 15.6% with OVCAR-8 ovarian; 43.2% in the assay with OVCAR-5 ovarian; 22.3% in the assay on OVCAR-4 ovarian; 15.4% with SK-OV-3 ovarian. Moreover, the results for the growth with OVCAR-3 ovarian, in the assay with HS 578T breast and in the assay with NCI/ADR-RES ovarian were 35.1%, 57.7% and 19.5%, respectively.
Regarding `O=C1/C(=C/c2ccc(F)cc2)CN(Cc2cn(CCNc3ccnc4cc(Cl)ccc34)nn2)C/C1=C\c1ccc(F)cc1`, the growth in the assay on SN12C renal is -75% (active); with UO-31 renal, -95.8% (active); in the assay with TK-10 renal, -20.3% (active); in the assay on CAKI-1 renal, 1.43% (active); in the assay with A498 renal, -79.3% (active); in the assay with SR leukemia, -23.7% (active). Moreover, the growth is -31% (active) with RPMI-8226 leukemia; -5.64% (active) with OVCAR-8 ovarian; 23.3% with OVCAR-4 ovarian; -27.1% (active) in the assay with SK-OV-3 ovarian; 0.407% (active) with IGROV1 ovarian; -39.7% (active) in the assay on OVCAR-3 ovarian. Besides, the growth was 18.2% in the assay with HS 578T breast and 4.23% (active) in the assay on NCI/ADR-RES ovarian.
